Holding throughout (type): functional
The test system of assay [1] is Plasmodium falciparum. Kind of assay: GSK_TCMDC: Inhibition of Plasmodium falciparum 3D7 in whole red blood cells, using parasite LDH activity as an index of growth. Test compounds present at 2uM.
Assay [2] concerns Plasmodium falciparum. Kind of assay: GSK_TCMDC: Inhibition of Plasmodium falciparum Dd2 in whole red blood cells, using parasite LDH activity as an index of growth. Test compounds present at 2uM.
The subject of assay [3] is HepG2. Kind of assay: GSK_TCMDC: Percent inhibition of human HepG2 cell line. Test compounds present at 10uM.

The structures appear in SMILES notation.

By Inhibition is commonly meant the percentage by which the read-out fell short of the control. Take `O=C(C=Cc1ccc(Cl)c(Cl)c1)NCCCCCN1CCCC(CCCNC(=O)c2ccc3c(c2)OCO3)C1` (configuration not stated): the figures for the Inhibition in assay [1], in assay [2] and in assay [3] were 95%, 4% and 30%, respectively.
With `CCC(CC)N1CCN(CC(=O)Nc2ccc([N+](=O)[O-])cc2C(=O)Nc2cccc(OC)c2)CC1`, the results for the Inhibition in assay [1], in assay [2] and in assay [3] were 100%, 35% and 35%, respectively.
`CCCCCNc1ccnc2cc(Cl)ccc12`: the Inhibition worked out at 97% in assay [1], 99% in assay [2] and 12% in assay [3].
On to `CC1CCC(C[C@@H](C(=O)N[C@H](C(=O)Nc2nccs2)[C@@H](C)O)[C@H](CCC(F)(F)F)N(O)C=O)CC1` (some centres not stated), for which the values for the Inhibition in assay [1], in assay [2] and in assay [3] were 95%, 94% and 0%, respectively.
For `CC(C)c1cc(N)c2cc(NC(=O)COCC(=O)Nc3ccc4nc(C(C)C)cc(N)c4c3)ccc2n1`, the Inhibition in assay [1] stood at 95%; in assay [2], 95%; in assay [3], 0%.
Regarding `Cc1cc(NC(=O)Nc2ccc3sccc3c2)c2ccccc2n1`, the Inhibition in assay [1] came out at 99%; in assay [2], 57%; in assay [3], 41%.
Turning to `Cc1cc(N[C@@H](CC(C)C)C(=O)NCCc2ccccc2)nc(NCCc2ccc(F)cc2)n1.O=C(O)C(F)(F)F`, the Inhibition in assay [1] is reported as 98%; in assay [2], 53%; in assay [3], 12%.
`CC1(CCCCN2CCC(c3c[nH]c4cnccc34)CC2)C(=O)Nc2cccc(Cl)c21` (configuration not stated): the values for the Inhibition in assay [1], in assay [2] and in assay [3] were 100%, 0% and 26%, respectively.
On to `O=C(NCCNc1nc(NCCNC(=O)Nc2ccccc2)c2ccc(=O)n(-c3c(F)cccc3F)c2n1)Nc1ccccc1`, for which the Inhibition in assay [1] worked out at 94%; in assay [2] it was 87%; in assay [3] it was 1%.
For the molecule `CN(C)CCCN1CCN(Cc2ccc(-c3ccc(-c4nc5ccccc5[nH]4)s3)cc2)CC1`, the Inhibition in assay [1] is 100%; in assay [2], 100%; in assay [3] it was 19%.
`Cc1cc2cc(-c3ccc(CN)cc3)ccc2nc1N`: the Inhibition worked out at 92% in assay [1], 8% in assay [2] and 18% in assay [3].
As for `Cc1nn(-c2ccccc2)c2nc(-c3ccccc3)cc(C(=O)N3CCOCC3)c12`, the Inhibition in assay [1] was 93%; in assay [2], 67%; in assay [3] it was 6%.
As to `OC[C@H](Nc1nc(C(Oc2ccccc2)c2ccccc2)nc2[nH]ncc12)c1ccccc1` (some centres not stated), the Inhibition in assay [1] is given as 98%; in assay [2], 45%; in assay [3] it was 0%.
On to `O=C(NCc1ccccc1)C1Cc2c([nH]c3ccc(Br)cc23)C2(CCN(Cc3ccccc3)CC2)N1` (configuration not stated), for which the figures for the Inhibition in assay [1], in assay [2] and in assay [3] were 98%, 70% and 15%, respectively.
Consider `COc1ccc2nccc([C@@H](O)CN3CCC(NC(=O)/C=C/c4ccc5ccccc5n4)CC3)c2c1`, for which the Inhibition in assay [1] stood at 91%; in assay [2], 9%; in assay [3], 12%.
Consider `O=C(/C=C/c1c(Cl)cccc1Cl)NC1CCC(CN2CCC(Cc3cc4ccccc4[nH]3)CC2)CC1` (configuration not stated), for which the Inhibition in assay [1] turned out to be 91%; in assay [2], 17%; in assay [3], 97%.
For `COc1cc(C2CCCCC2)c(OC)cc1CC1c2cc(O)c(Cl)cc2CCN1C.Cl` (configuration not stated), the Inhibition in assay [1] is listed as 100%; in assay [2] it was 100%; in assay [3] it was 12%.
For `O=C(Nc1ccc(OC2CCN(Cc3ccc(F)cc3)CC2)c(Cl)c1)c1cccs1.O=C(O)C(F)(F)F`, the Inhibition in assay [1] is reported as 95%; in assay [2], 96%; in assay [3] it was 7%.
For `Cc1ccc(Oc2ccccc2NC(=O)CCc2nc3ccccc3c(=O)[nH]2)cc1`, the results for the Inhibition in assay [1], in assay [2] and in assay [3] were 100%, 99% and 3%, respectively.
In the case of `Cc1ccc(S(C)(=O)=O)cc1/C=C/C(=O)O`, the Inhibition in assay [1] came out at 96%; in assay [2], 1%; in assay [3], 0%.
For `CCOC(=O)c1c(NC(NC(=O)c2ccc(C(C)(C)C)cc2)C(Cl)(Cl)Cl)sc2c1CCCC2` (configuration not stated), the Inhibition in assay [1] is listed as 98%; in assay [2] it was 94%; in assay [3], 1%.
For `CC(=O)Nc1nc(C(=O)Nc2cccc(-c3cccc(-c4nc5cc(F)ccc5[nH]4)c3)c2)cs1`, in that order: 100%, 100% and 39%.
Regarding `CCOC(=O)c1cccc(NC(=N)Nc2nc(C)cc(NCCc3ccccc3)n2)c1`, the Inhibition in assay [1] was 100%; in assay [2], 72%; in assay [3], 21%.
For the molecule `O=C(CCCCCNC(=O)c1ccc(O)c(-c2ccc(Cl)c(Cl)c2)c1)NC1CCCc2ccccc21` (configuration not stated), the Inhibition in assay [1] is 97%; in assay [2] it was 13%; in assay [3] it was 0%.
Turning to `CCCCCCN1CCCN(Cc2cccc(NC(=O)c3cc4ccccc4s3)c2)CC1.O=C(O)C(F)(F)F`, the Inhibition in assay [1] is given as 88%; in assay [2], 53%; in assay [3] it was 31%.
For `COc1ccc(-c2cnc3ccc(NCCCO)nn23)cc1OC`, the Inhibition is reported as 98% in assay [1], 90% in assay [2] and 9% in assay [3].
With `COc1ccc(F)cc1-c1ccc(C(=O)N2CCCN(c3ccc(C(F)(F)F)cn3)CC2)cc1`, the Inhibition worked out at 100% in assay [1], 100% in assay [2] and 4% in assay [3].
`CC(Cc1ccc(COc2ccc(CC(CO)NCCc3cccc(Cl)c3)cc2)cc1)NCCc1cccc(Cl)c1.Cl` (configuration not stated): the Inhibition in assay [1] worked out at 100%; in assay [2], 86%; in assay [3], 99%.
The matching figures for `COc1ccc(CN(C)Cc2cc(C(C)C)c(C)cc2O)cc1F`: 98%, 98% and 1%.

Values taken from ChEMBL document CHEMBL1157539, “Thousands of chemical starting points for antimalarial lead identification” (Nature, 2010).
